A number with no mark means an inactive call. Active and inactive are the calls of the source.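 The calls were made as follows: active = average half-effect concentration of 10 µM or less in every one of the four cell panels; inactive = the rest.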
The compounds below were run on HL-1 (assay: protection of cardiomyocytes from stress damage, SAR follow-up, cell-based, panel, H9c2 and HL-1, H2O2, 2-deoxyglucose, ATP luminescence (AID 651642;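 as to activity: plate controls were H2O2 plus DMSO for no effect and cells kept without H2O2 for full effect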)). Conditions: H9c2/HL-1 cardiomyocyte H2O2 oxidative damage, mean of runs; activity: with H2O2, at 0.154 µM; outcome: with H2O2.

Q: For `COC(=O)CNC(=O)c1cccc(NC(=O)c2cc(-c3cc(OC)c(OC)c(OC)c3)nc3ccccc23)c1`, which activity is on record?
A: The activity was -1.7% (active).

Q: How did the activity turn out when `COc1cc(-c2cc(C(=O)Nc3cccc(C(C)=O)c3)c3ccc(Cl)cc3n2)cc(OC)c1OC` was run?
A: The activity was -6.29% (active).

Q: With `COc1ccc2c(c1OC)C(=O)N1c3ccccc3C(=O)N(Cc3ccc(C)cc3)C21` (stereo not given) as the compound, how does the activity read?
A: Its activity is 9.89%.

Q: Which activity does the source give for `CCOC(=O)c1ccc(NC(=O)c2cc(-c3cc(OC)c(OC)c(OC)c3)nc3ccccc23)cc1` here?
A: The activity was 0.646%.

Q: How did the activity turn out when `COc1cc(-c2cc(C(=O)Nc3cccc(-c4nn[nH]n4)c3)c3ccccc3n2)cc(OC)c1OC` was run?
A: Its activity is -2.86%.

Q: With `COc1ccc2nc(-c3cc(OC)c(OC)c(OC)c3)cc(C(=O)NCC(=O)Nc3cccc(C(C)=O)c3)c2c1` as the compound, how does the activity read?
A: Its activity is -0.983% (active).

Q: How did the activity turn out when `COc1ccc2c(c1OC)C(=O)N1c3ccccc3C(=O)N(Cc3c(Cl)cccc3Cl)C21` (stereo not given) was run?
A: The activity was 2.81%.

Q: With `CCOC(=O)c1cccc(NC(=O)c2cc(-c3cc(OC)c(OC)c(OC)c3)nc3cc(Cl)ccc23)c1` as the compound, how does the activity read?
A: Its activity is 1.44%.

Q: How did the activity turn out when `CCOC(=O)c1cccc(NC(=O)CNC(=O)c2cc(-c3cc(OC)c(OC)c(OC)c3)nc3ccc(Br)cc23)c1` was run?
A: Its activity is -0.604% (active).

Q: With `CCOC(=O)c1cccc(NC(=O)CNC(=O)c2cc(-c3cc(OC)c(OC)c(OC)c3)nc3ccc(F)cc23)c1` as the compound, how does the activity read?
A: Its activity is 2.27% (active).

Q: Which outcome does the source give for `COc1ccc2nc(-c3cc(OC)c(OC)c(OC)c3)cc(C(=O)Nc3cccc(C(C)=O)c3)c2c1` here?
A: Its outcome is “inactive”.

Q: Which activity does the source give for `COc1ccc2c(c1OC)C(=O)N1c3ccccc3C(=O)N(Cc3ccccc3C)C21` (stereo not given) here?
A: The activity was -0.339%.

Q: With `COc1cc(-c2cc(C(=O)NCC(=O)Nc3ccc(C(C)=O)cc3)c3cc(C)ccc3n2)cc(OC)c1OC` as the compound, how does the activity read?
A: The activity was 4.62% (active).

Q: For `COc1ccc2nc(-c3cc(OC)c(OC)c(OC)c3)cc(C(=O)NCC(=O)Nc3ccc(C(C)=O)cc3)c2c1`, which activity is on record?
A: The activity was -1.7% (active).

Q: With `COc1cc(-c2cc(C(=O)Nc3cccc(C(C)=O)c3)c3cccc(Cl)c3n2)cc(OC)c1OC` as the compound, how does the activity read?
A: The activity was -3.22%.

Q: `COc1cc(-c2cc(C(=O)Nc3cccc(C(=O)O)c3)c3ccccc3n2)cc(OC)c1OC` was tested. Which activity did it give?
A: Its activity is 1.9%.

Q: With `CCOC(=O)c1cccc(NC(=O)c2cc(-c3cc(OC)c(OC)c(OC)c3)nc3ccc(C)cc23)c1` as the compound, how does the activity read?
A: The activity was 4.25%.

Q: Which activity does the source give for `COc1cc(-c2cc(C(=O)Nc3cccc(C(C)=O)c3)c3cc(F)ccc3n2)cc(OC)c1OC` here?
A: Its activity is -2.5% (active).

Q: How did the activity turn out when `CCOC(=O)c1cccc(NC(=O)CNC(=O)c2cc(-c3cc(OC)c(OC)c(OC)c3)nc3ccccc23)c1` was run?
A: The activity was -0.899%.

Q: For `COc1cc(-c2cc(C(=O)Nc3cccc(C(=O)N(C)C)c3)c3ccccc3n2)cc(OC)c1OC`, which activity is on record?
A: Its activity is 0.987% (active).
